# In PubChem BioAssay (Tox21):
# Several values for one entry are separate records, joined by “and”; a condition that tells them apart may be missing. Identical values can stand only once. Results filed as inconclusive are left out. A call without a number means that no potency is given here. A structure can be active in one record and inactive in another. Activity calls are given as the source filed them. Calls come from the whole dose curve; as a rule, active = well fitted cell-killing curve with a large enough effect in the repeat runs; inconclusive = weak or mixed curves; inactive = flat fitted curve, though single readings scatter.
# Assay: qHTS assay to identify small molecule antagonists of the estrogen related receptor (ERR) signaling pathway from Tox21 library - cell viability counter screen (AID 1224834); note: nearly all actives have a fitted effect of over 30% in size
# Settings: ERR reporter cells viability, CellTiter-Fluor, 17.5 h; series mostly up to 92.4 µM
# Text: National Center for Advancing Translational Sciences [NCATS]
# NIH Chemical Genomics Center [NCGC]
# U.S. Environmental Protection Agency [EPA]
# National Institutes of Environmental Health Sciences [NIEHS]
# National Toxicology Program [NTP]
# U.S. Food and Drug Administration [FDA]
# Estrogen related receptors (ERRs), the first orphan nuclear receptors discovered, play an important role in the control of cellular energy metabolism. ERRs are required for high-energy production in response to the environmental challenges. ERR-alpha was also identified as an adverse marker for breast cancer progression; ERR-alpha-positive tumors have a poor prognosis. To screen and to identify environmental compounds that perturb the ERR signaling pathways could provide valuable information for potential therapeutic or preventive measures in the treatment of metabolic disease. To differentiate true ERR antagonists or agonist from cytotoxic substances, the assay is multiplexed with cell viability assay.
# Tox21 Assay Protocol Summary:
# The ERR cells were dispensed at 2,000 cells/5 ul/well in 1536-well white plates using a Multidrop dispenser. After the assay plates were incubated at a 37 C/5% CO2 incubator for 6 hours, 23 nL of compounds dissolved in DMSO, positive and negative controls or DMSO only was transferred to the assay plate by a pin tool. The plates were incubated at 37 C for 17.5 hours. 1 ul/well of CellTiter-Fluor reagent was added into the assay plates using a Flying Reagent Dispenser. After 30-minute incubation at 37 C/5% CO2, the fluorescence intensity in the plates was measured using a ViewLux plate reader.
# Potency is the fitted concentration of half-maximal effect.
row,SMILES,Potency
1,O=C(O)c1cccc([N+](=O)[O-])c1,inactive
2,C/C=C/c1ccc(OC)cc1,inactive
3,c1ccc2[nH]ccc2c1,26.9 µM (active) and inactive
4,COc1ccc2[nH]cc(CCNC(C)=O)c2c1,inactive
5,Cc1ccc(O)cc1,inactive
6,CC(C)[C@@H]1CC[C@@H](C)C[C@H]1O,inactive
7,Cn1cc[nH]c1=S,inactive
8,Cc1ccc(C)c(OCCCC(C)(C)C(=O)O)c1,inactive
9,Cc1ccc(S(=O)(=O)NC(=O)NN2CCCCCC2)cc1,inactive
10,O=C(c1ccccc1)c1ccccc1,inactive
11,C[C@]12C=CC(=O)C=C1CC[C@@H]1[C@@H]2[C@@H](O)C[C@@]2(C)[C@H]1CC[C@]2(O)C(=O)CO,inactive
12,OC(Cn1cncn1)(Cn1cncn1)c1ccc(F)cc1F,inactive
13,CCCC(O)C(CC)CO (stereo not given),inactive
14,C1N2CN3CN1CN(C2)C3,inactive
15,CC(O)CO (stereo not given),inactive
16,CC(=O)OCC(COC(C)=O)OC(C)=O,inactive
17,NC(=O)c1cnccn1,inactive
18,CC(O)CN(CCN(CC(C)O)CC(C)O)CC(C)O (stereo not given),inactive
19,Cc1cn([C@H]2C[C@H](N=[N+]=[N-])[C@@H](CO)O2)c(=O)[nH]c1=O,inactive
20,Nc1ccc(O)c(C(=O)O)c1,inactive

row,SMILES,Potency
1,O=C(O)c1cccnc1,inactive
2,Cn1c(=O)c2[nH]cnc2n(C)c1=O,inactive
3,O=C(O)CCC(=O)O,inactive
4,Nc1ccc(C(=O)O)cc1,inactive
5,Cc1cc(=O)n(-c2ccccc2)n1C,inactive
6,Nc1ccc(S(=O)(=O)c2ccc(N)cc2)cc1,inactive
7,Cc1ccccc1C(OCCN(C)C)c1ccccc1 (stereo not given),inactive
8,CCCN(CCC)S(=O)(=O)c1ccc(C(=O)O)cc1,inactive
9,NC(N)=O,inactive
10,COc1c2occc2cc2ccc(=O)oc12,inactive
11,CC1(C)[C@@H]2CC[C@@]1(C)C(=O)C2,inactive
12,Nc1ccc(S(=O)(=O)Nc2nccs2)cc1,inactive
13,CCCCCCCCCCCCCCCC(=O)O,inactive
14,CC(O)C(=O)O (stereo not given),inactive
15,NC(N)=NC(=O)c1nc(Cl)c(N)nc1N,inactive
16,NC(=O)NC1NC(=O)NC1=O (stereo not given),inactive
17,O=C1CN(/N=C/c2ccc([N+](=O)[O-])o2)C(=O)N1,30.5 µM (active) and 61.1 µM (active)
18,CCCCOC(=O)CC(CC(=O)OCCCC)(OC(C)=O)C(=O)OCCCC,inactive
19,CCCNC(=O)NS(=O)(=O)c1ccc(Cl)cc1,inactive
20,CNC[C@H](O)c1cccc(O)c1,inactive
